In PubChem BioAssay (NCATS) one finds Potency and outcome data, which are given here for nine molecules.

Inconclusive results are not listed. A call without a number means that no potency is given here. Activity calls are given as the source filed them. Calls follow the shape of the dose curve; as a rule, active = well fitted curve in the direction sought with a large enough effect; inconclusive = small, poorly fitted or top-dose-only effect, or another doubt; inactive = no such curve, though single readings can be large; an effect the other way counts as inactive or inconclusive. *1 amine or outer side, *2 acyl side, *3 side chain or, on linkers, in order; H or OH if unused. Where a SMILES comes first, the peptide text is derived from it. Bridges are numbered along the chain shown (N, C = ends). X6 = O=C(CCC[*:2])[*:1]

The subject of one assay is HEK293T. In words: qHTS assay to identify novel small-molecules to repurpose for Merkel cell carcinoma treatment (AID 1296009). Also: nearly all actives have a fitted effect of over 60% in size. Particulars: MCC and control cell lines, CellTiter-Glo viability, 72 h; series mostly up to 44.8 µM. Summed up: (§1)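 Cells were incubated with compound for 72 hr at 37 degree celsius before CellTiter-Glo addition. Luminescence was normalized with no-cell wells as full cytotoxicity and DMSO as baseline.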
(In qHTS, concentration-response curves come from the screen itself.)

The subject of another assay is NIH3T3. The description is as above. Particulars: MCC and control cell lines, CellTiter-Glo viability, 72 h; at 44.8 µM (top of the series) unless noted. Summed up:
as §1
Background: In ATP-based viability assays light output follows the ATP content of the culture.

The subject of the next assay is C33A. As to the kind of experiment: Primary qHTS to identify gynecologic anti-cancer compounds using libraries of approved drugs and bioactive compounds (AID 1345084). Also: nearly all actives have a fitted effect of over 55% in size. Particulars: Gynecologic cancer cell panel viability, ATPlite luminescence, 48 h; series mostly up to 57.5 µM. In outline:
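Five-concentration response, 48 h; readout is ATP-driven luciferase luminescence.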

`C[C@@H]1C[C@H](O)/C=C/[C@H](O)[C@@H](O)CC(=O)O1`: the Potency entry in the assay with HEK293T and with C33A was “inactive” in each case. Moreover, the call in the assay with NIH3T3 was inactive.
`COc1cc(/C=C/C(=O)O[C@H]2[C@H](O)[C@@H](CO)O[C@@]2(CO)O[C@H]2O[C@H](COC(=O)c3ccc(O)cc3)[C@@H](O)[C@H](O)[C@H]2O)cc(OC)c1OC`: the Potency result in the assay on HEK293T and in the assay on C33A was “inactive” in each case. Further, in the assay with NIH3T3, the outcome is “inactive [at 17.4 µM]”.
Turning to `COC(=O)C1(Cc2ccc(O)cc2)OC(=O)C(OC)=C1c1ccc(O)cc1` (stereo unspecified), the Potency entry with HEK293T and in the assay with C33A was “inactive” each time. The result in the assay with NIH3T3 was inactive.
Take `C=C1CCC2C(C)(C(=O)O)CC(O)CC2(C)C1CC/C(C)=C/C(=O)O` (stereo unspecified): the Potency entry in the assay on HEK293T and in the assay with C33A was “inactive” in each case. The outcome in the assay with NIH3T3 was inactive.
`O=c1ccn([C@@H]2O[C@H](CO)[C@@H](O)[C@H]2O)c(=O)[nH]1`: the Potency result in the assay on HEK293T and in the assay on C33A was “inactive” throughout. The result in the assay on NIH3T3 was inactive.
Turning to `c1ccc(Cc2ncc3c(n2)CCNCC3)cc1`, the Potency entry with HEK293T and in the assay on C33A was “inactive” each time. Further, the molecule was called inactive in the assay on NIH3T3.
Take `CC[C@H](C)[C@@H]1NC(=O)[C@H](Cc2ccc(OC)cc2)NC(=O)CCCSC[C@@H](C(=O)N2CCC[C@H]2C(=O)N[C@@H](CC(C)C)C(=O)NCC(N)=O)NC(=O)[C@H](CC(N)=O)NC(=O)[C@H](CCC(N)=O)NC1=O` (Y(Me)IQNCPLG-NH2; linker N-5 via X6): the Potency entry in the assay with HEK293T and in the assay with C33A was “inactive” each time. Also, in the assay with NIH3T3, the outcome was inactive.
Take `COC1C2=C(COC2=O)C2(C)CCCC(C)(CO)C2C1OC(=O)c1ccccc1` (stereo unspecified): the Potency entry in the assay on HEK293T and in the assay on C33A was “inactive” throughout. For the same molecule, in the assay on NIH3T3, the outcome was “inactive [at 17.4 µM]”.
For `CC(=O)O[C@H]1[C@H](Oc2ccccc2COC(=O)C2(O)C=CCCC2=O)O[C@H](CO)[C@@H](O)[C@@H]1O` (stereo partly specified), the Potency result in the assay with HEK293T and with C33A was “inactive” each time.
